Residual activity data for two compounds are collected here from ChEMBL document CHEMBL2218924, “A broad activity screen in support of a chemogenomic map for kinase signalling research and drug discovery” (Biochem J, 2013).

As usually defined, the residual activity is the signal under treatment as a percentage of the control signal.

Experiment [1] has as its target T1, Ephrin type-A receptor 3 (Homo sapiens) (UniProt P29320).
T1 sequence (whole entry): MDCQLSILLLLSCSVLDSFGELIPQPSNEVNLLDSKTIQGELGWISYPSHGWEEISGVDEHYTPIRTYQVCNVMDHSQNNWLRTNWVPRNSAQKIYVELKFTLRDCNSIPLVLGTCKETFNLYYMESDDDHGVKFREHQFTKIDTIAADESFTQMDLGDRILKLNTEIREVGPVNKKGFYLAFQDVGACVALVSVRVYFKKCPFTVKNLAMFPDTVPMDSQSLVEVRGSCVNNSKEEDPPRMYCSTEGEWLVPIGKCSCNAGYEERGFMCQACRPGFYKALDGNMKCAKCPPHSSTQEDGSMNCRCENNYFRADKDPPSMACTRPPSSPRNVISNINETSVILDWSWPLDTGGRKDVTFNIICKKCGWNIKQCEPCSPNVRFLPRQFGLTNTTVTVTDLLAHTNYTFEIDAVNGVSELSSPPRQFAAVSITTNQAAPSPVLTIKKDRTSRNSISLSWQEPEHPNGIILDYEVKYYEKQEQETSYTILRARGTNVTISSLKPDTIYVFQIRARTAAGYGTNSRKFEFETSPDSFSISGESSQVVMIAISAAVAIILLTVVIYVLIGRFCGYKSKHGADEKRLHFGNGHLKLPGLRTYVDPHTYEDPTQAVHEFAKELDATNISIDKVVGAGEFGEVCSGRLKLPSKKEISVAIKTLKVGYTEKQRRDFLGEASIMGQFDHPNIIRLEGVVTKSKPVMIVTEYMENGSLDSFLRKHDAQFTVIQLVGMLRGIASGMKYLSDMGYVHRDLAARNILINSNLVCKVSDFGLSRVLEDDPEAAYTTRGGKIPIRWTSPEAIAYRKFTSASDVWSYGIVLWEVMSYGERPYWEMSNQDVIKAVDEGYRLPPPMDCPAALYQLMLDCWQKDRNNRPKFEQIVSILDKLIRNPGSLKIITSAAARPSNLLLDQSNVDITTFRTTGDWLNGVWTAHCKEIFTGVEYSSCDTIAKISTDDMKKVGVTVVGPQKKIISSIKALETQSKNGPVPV
The conditions noted are these: at 10 µM.

The target of experiment [2] is Ephrin type-A receptor 4 (Homo sapiens) (UniProt P54764). The following applies: at 10 µM.
Ephrin type-A receptor 4 (Homo sapiens), sequence (P54764 whole entry): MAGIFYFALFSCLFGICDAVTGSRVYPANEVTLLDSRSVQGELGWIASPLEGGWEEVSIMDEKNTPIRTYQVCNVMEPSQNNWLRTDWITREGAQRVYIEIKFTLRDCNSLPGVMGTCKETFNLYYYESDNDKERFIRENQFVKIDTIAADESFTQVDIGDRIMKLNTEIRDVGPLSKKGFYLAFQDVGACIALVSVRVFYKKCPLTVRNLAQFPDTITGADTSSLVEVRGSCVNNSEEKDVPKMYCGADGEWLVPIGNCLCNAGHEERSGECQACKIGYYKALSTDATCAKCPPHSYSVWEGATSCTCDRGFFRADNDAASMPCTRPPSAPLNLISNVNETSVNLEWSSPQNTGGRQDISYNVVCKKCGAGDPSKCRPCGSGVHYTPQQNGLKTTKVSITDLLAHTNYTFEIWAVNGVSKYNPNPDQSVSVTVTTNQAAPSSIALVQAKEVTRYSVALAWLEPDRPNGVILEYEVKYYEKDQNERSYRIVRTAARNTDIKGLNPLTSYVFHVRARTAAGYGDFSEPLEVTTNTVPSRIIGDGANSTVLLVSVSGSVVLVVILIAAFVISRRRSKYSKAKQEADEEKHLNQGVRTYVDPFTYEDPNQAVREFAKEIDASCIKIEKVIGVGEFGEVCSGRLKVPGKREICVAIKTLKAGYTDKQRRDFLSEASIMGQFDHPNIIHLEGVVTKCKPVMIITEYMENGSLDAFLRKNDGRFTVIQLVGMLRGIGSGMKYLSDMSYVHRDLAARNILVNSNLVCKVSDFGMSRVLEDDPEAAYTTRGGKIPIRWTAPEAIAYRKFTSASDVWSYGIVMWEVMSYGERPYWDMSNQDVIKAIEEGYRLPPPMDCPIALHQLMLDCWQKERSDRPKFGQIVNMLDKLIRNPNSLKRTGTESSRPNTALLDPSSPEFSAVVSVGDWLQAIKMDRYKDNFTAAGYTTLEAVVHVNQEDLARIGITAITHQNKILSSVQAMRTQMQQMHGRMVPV
Experiment [3] deals with Ephrin type-A receptor 5 (Homo sapiens) (UniProt P54756). The following applies: at 1 µM.
Ephrin type-A receptor 5 (Homo sapiens), sequence (P54756 whole entry): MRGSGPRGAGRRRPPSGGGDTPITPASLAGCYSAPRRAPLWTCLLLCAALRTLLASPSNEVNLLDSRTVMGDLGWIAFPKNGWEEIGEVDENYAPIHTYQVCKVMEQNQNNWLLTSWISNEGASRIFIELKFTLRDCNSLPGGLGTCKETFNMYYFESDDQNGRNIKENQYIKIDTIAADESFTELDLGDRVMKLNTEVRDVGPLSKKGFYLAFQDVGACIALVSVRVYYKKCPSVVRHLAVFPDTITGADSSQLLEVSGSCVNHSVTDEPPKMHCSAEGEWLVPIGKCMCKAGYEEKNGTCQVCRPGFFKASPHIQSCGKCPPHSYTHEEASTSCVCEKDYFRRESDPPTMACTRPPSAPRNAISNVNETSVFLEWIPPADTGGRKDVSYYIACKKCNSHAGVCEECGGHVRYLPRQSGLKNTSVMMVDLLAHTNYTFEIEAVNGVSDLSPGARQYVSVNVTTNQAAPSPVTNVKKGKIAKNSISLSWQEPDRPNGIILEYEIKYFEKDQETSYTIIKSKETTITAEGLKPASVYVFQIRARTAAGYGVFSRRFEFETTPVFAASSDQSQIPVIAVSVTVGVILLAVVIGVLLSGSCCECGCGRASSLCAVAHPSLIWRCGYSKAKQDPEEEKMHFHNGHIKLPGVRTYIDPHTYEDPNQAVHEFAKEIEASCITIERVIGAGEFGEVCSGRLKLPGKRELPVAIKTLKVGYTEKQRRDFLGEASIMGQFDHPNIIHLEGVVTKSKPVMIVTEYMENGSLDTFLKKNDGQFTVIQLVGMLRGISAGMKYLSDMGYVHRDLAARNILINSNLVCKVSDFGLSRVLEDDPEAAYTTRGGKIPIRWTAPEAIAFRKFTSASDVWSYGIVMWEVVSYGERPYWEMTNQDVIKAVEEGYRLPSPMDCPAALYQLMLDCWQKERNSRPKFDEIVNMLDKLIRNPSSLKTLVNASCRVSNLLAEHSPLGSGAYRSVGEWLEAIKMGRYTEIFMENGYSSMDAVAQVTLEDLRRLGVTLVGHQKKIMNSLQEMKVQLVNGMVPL
The target is the same in experiment [4]. The following applies: at 10 µM.
Experiment [5] concerns the target Ephrin type-A receptor 7 (Homo sapiens) (UniProt Q15375). The conditions noted are these: at 1 µM.
For experiment [6] the target is unchanged. The following applies: at 10 µM.
The target of experiment [7] is T2, Ephrin type-A receptor 8 (Homo sapiens) (UniProt P29322).
T2 sequence (whole entry): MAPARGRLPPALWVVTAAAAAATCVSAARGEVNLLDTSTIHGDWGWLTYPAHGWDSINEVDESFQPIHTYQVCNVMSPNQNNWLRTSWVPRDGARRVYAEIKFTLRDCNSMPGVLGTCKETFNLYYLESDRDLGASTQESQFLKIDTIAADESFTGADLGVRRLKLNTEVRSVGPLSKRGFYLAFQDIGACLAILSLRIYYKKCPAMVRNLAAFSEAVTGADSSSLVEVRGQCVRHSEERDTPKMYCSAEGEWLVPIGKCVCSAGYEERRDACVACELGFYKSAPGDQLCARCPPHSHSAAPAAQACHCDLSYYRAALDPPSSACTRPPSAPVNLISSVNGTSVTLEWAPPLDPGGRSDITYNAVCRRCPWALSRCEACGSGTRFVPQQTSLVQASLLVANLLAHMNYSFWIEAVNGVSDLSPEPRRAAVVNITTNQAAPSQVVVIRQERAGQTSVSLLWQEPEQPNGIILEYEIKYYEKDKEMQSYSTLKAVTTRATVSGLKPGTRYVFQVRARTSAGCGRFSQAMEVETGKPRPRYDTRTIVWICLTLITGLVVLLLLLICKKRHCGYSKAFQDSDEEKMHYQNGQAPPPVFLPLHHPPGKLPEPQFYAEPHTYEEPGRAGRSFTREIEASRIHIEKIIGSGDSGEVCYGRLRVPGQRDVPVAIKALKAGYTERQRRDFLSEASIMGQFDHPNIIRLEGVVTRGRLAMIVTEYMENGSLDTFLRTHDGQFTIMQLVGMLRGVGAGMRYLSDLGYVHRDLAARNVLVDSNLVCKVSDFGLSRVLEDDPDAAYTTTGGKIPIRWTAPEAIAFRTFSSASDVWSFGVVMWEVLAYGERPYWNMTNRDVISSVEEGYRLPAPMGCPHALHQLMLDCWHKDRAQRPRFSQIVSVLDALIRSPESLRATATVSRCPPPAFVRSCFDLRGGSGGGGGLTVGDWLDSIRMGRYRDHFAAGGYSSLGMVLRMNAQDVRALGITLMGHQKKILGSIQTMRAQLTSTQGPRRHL
The conditions noted are these: at 1 µM.

The target in experiment [8] is T2, Ephrin type-A receptor 8 (Homo sapiens). The conditions noted are these: at 10 µM.
Experiment [9] addresses T3, Ephrin type-B receptor 1 (Homo sapiens) (UniProt P54762).
T3 sequence (whole entry): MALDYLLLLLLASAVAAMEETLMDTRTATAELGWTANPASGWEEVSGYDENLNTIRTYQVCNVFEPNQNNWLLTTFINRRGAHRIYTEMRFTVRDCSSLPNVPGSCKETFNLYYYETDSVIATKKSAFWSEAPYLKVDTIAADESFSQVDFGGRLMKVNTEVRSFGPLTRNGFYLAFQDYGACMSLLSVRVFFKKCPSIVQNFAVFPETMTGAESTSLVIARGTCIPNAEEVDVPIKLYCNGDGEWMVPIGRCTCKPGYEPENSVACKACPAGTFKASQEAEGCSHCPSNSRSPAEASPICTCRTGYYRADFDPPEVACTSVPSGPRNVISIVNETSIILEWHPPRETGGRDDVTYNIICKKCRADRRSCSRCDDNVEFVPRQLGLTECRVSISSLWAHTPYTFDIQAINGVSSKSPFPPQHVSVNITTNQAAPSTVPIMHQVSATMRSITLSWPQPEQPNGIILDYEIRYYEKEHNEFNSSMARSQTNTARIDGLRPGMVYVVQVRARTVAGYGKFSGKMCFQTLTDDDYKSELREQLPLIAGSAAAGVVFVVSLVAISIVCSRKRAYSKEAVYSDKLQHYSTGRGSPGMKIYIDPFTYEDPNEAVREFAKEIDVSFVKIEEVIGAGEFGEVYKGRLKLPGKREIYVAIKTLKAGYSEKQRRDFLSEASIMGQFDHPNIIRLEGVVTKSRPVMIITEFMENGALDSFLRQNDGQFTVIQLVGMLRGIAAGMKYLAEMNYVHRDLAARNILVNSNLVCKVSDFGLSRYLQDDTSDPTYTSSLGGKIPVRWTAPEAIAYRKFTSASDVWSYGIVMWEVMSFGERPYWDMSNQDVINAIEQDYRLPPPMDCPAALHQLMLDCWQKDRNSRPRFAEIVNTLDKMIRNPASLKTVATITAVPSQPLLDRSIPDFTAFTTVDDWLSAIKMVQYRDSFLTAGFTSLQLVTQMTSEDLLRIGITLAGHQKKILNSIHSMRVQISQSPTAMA
The conditions noted are these: at 1 µM.

Experiment [10] addresses T3, Ephrin type-B receptor 1 (Homo sapiens). The conditions noted are these: at 10 µM.
For experiment [11], the target named is T4, Ephrin type-B receptor 3 (Homo sapiens) (UniProt P54753).
T4 sequence (whole entry): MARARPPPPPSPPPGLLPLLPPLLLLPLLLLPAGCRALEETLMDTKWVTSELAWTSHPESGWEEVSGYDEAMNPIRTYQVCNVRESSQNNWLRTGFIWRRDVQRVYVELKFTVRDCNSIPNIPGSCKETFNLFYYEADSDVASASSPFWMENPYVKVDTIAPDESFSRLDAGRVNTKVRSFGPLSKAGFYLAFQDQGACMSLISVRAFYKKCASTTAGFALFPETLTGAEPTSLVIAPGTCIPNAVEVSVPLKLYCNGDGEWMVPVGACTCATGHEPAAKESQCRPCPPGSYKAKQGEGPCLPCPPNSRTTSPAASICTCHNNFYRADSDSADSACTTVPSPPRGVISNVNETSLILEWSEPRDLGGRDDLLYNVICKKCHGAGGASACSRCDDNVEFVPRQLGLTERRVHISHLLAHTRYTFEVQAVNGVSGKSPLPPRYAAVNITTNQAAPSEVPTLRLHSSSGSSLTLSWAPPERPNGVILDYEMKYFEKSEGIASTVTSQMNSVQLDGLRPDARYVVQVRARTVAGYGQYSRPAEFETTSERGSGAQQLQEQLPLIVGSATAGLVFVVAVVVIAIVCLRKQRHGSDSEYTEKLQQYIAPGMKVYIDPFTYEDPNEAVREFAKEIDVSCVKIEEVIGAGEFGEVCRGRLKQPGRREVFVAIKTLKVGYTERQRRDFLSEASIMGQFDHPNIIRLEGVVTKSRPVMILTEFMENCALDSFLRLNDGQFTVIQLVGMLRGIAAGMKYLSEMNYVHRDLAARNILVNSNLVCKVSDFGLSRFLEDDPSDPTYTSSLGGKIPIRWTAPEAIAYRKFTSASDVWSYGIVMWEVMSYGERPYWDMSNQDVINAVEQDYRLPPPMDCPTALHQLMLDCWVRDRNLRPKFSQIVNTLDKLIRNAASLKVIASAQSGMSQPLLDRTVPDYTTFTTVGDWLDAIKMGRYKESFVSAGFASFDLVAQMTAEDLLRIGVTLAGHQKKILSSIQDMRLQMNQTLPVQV
The conditions noted are these: at 1 µM.

Experiment [12] addresses T4, Ephrin type-B receptor 3 (Homo sapiens). The conditions noted are these: at 10 µM.
The target in experiment [13] is T5, Ephrin type-B receptor 4 (Homo sapiens) (UniProt P54760).
T5 sequence (whole entry): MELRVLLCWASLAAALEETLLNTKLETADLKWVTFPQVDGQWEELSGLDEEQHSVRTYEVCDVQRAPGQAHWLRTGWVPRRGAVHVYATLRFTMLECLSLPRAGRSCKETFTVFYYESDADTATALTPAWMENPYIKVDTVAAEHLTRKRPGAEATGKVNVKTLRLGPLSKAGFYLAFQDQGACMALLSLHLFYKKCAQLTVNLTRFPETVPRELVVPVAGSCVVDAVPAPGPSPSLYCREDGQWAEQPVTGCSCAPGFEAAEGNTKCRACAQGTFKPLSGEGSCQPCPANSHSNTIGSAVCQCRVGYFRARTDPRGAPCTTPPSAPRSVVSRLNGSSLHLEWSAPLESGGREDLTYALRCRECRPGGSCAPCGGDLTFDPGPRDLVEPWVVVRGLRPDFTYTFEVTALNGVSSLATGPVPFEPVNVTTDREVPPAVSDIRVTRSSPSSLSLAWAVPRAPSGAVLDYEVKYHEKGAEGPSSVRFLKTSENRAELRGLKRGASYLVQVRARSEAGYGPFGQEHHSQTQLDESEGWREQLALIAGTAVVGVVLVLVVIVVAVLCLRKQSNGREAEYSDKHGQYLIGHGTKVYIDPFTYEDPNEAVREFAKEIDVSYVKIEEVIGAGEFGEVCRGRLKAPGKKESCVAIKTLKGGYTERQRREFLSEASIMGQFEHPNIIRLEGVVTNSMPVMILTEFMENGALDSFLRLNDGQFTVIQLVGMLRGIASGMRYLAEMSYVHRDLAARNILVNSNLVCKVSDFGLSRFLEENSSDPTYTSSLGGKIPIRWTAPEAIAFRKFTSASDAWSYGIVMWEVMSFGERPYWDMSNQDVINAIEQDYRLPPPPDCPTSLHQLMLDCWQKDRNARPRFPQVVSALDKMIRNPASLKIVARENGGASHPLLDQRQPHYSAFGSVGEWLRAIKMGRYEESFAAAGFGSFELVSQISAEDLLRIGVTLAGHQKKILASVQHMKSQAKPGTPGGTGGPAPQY
The following applies: at 1 µM.

Experiment [14] has as its target T5, Ephrin type-B receptor 4 (Homo sapiens). The following applies: at 10 µM.
Experiment [15] addresses Receptor tyrosine-protein kinase erbB-4 (Homo sapiens) (UniProt Q15303). The following applies: at 1 µM.
For experiment [16] the target is unchanged. The following applies: at 10 µM.
Experiment [17] has as its target Focal adhesion kinase 1 (Homo sapiens) (UniProt Q05397). The conditions noted are these: at 1 µM.

Ephrin type-A receptor 7 (Homo sapiens), sequence (Q15375 28-998 limits assumed): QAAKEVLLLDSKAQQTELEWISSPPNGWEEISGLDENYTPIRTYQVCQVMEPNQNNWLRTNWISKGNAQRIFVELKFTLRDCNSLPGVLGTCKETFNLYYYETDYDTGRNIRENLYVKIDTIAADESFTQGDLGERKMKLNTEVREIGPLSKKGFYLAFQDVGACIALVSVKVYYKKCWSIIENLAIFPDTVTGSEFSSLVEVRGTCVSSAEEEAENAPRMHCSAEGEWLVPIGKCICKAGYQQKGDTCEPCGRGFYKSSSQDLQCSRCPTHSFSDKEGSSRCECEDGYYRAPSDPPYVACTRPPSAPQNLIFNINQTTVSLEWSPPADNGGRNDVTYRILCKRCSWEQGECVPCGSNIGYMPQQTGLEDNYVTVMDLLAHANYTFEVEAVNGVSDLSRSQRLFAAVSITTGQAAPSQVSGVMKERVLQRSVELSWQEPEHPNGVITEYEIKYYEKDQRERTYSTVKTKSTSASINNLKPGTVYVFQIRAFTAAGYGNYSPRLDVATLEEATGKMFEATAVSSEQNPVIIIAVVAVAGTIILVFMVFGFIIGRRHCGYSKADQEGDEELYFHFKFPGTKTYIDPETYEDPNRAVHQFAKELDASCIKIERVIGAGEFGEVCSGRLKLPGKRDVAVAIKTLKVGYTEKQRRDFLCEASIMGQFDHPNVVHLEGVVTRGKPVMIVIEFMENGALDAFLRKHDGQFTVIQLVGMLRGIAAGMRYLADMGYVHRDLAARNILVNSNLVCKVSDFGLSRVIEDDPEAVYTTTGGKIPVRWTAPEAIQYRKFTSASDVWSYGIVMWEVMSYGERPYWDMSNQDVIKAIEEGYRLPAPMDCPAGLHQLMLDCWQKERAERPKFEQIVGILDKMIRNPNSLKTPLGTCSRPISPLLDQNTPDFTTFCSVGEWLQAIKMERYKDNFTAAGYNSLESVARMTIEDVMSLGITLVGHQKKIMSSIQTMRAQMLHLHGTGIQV
Receptor tyrosine-protein kinase erbB-4 (Homo sapiens), sequence (Q15303 whole entry): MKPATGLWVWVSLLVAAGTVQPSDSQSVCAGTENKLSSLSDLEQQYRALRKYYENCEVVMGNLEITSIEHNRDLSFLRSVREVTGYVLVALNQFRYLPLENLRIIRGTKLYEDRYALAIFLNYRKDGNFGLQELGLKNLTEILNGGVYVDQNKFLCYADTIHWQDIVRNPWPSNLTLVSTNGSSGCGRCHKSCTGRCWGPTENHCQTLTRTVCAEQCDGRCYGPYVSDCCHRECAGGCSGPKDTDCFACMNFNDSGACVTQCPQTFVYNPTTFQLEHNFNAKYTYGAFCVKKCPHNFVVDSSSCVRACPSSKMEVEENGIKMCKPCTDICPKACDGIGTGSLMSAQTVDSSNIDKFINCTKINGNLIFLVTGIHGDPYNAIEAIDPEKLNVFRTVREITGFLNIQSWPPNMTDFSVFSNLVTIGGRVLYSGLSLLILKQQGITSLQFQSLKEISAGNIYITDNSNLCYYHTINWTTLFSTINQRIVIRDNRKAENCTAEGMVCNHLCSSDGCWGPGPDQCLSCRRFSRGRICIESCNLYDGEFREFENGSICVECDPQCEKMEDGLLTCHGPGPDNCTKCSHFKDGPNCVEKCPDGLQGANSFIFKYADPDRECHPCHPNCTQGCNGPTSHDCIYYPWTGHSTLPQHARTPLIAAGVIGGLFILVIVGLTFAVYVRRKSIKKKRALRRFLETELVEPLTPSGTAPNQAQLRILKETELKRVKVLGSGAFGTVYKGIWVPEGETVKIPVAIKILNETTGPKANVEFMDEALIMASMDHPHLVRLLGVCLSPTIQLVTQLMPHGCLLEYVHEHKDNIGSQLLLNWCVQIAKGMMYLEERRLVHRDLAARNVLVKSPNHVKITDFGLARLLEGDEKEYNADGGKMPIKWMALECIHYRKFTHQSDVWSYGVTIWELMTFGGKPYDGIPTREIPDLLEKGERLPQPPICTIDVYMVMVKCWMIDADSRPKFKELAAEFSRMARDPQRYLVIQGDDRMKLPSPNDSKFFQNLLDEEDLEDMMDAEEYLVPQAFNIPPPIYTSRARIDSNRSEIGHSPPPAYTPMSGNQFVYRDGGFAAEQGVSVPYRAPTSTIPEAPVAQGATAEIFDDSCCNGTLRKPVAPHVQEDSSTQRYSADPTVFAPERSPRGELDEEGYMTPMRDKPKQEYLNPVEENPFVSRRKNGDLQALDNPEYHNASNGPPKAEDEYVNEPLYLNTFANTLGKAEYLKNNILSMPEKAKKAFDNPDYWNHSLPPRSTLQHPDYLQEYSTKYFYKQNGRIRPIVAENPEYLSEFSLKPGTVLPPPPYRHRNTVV

On to `c1ccc(-c2n[nH]cc2-c2ccnc3ccccc23)nc1`, for which the residual activity worked out at 78% in [1]; 103% in [2]; 109% in experiment [3]; 103% in experiment [4]; 94% in experiment [5]; 91% in [6]. The residual activity in [7] is 95%; in experiment [8], 97%; in experiment [9] it was 104%; in experiment [10], 105%; in experiment [11] it was 102% (inactive); in [12], 137%. Moreover, the residual activity in experiment [13] is 109%; in experiment [14], 105%; in experiment [15], 98%; in experiment [16] it was 98%.

Consider `c1ccc(-c2n[nH]c3c2oc2ccccc23)cc1`, for which the residual activity in [5] is 96%; in experiment [6] it was 78%; in [9] it was 99%; in experiment [10], 90%; in [11], 93% (inactive); in experiment [12], 100%. The residual activity in experiment [13] came out at 100%; in [14], 116%; in [15], 90%; in experiment [17] it was 122%.
